Measurements: PubChem BioAssay AID463173 (ICCB-Longwood Screening Facility, Harvard Medical School, 2010)
Screen size: about 52,000 compounds; about 4,300 (8.3%) were called active. This excerpt belongs to a sample that is enriched for actives. Unmarked numbers belong to inactive results. Cut-off read from the data, not from the text of the source: active = survival mostly below about 52% (no sharp cut-off); inactive = mostly above about 56%.

Tested on: DeltatarO mutant
Test: S. aureus survival, RN4220 and DeltatarO strains – OD600, teichoic acid synthesis inhibitors, primary screen (AID 463173)
Settings: S. aureus RN4220 wild type/DeltatarO growth, OD600, 18 h, hits give low values, screened at 18.75 µg/mL (by protocol)

| Compound | survival |
| --- | --- |
| CCCCn1c(=O)c2oc3ccccc3c2n(CC(=O)Nc2cc(C)ccc2C)c1=O | 44% (active) |
| Cc1ccc(C(c2sc3nc(-c4ccco4)nn3c2O)N2CCCCC2)cc1 (configuration not stated) | 93% |
| CCOC(=O)c1cc2c(=O)n3ccccc3nc2n(Cc2ccco2)c1=NC(=O)c1ccccc1Br | 71% |
| Cc1ccc(NC(=O)CSc2c3c(nc4ccccc24)CCCC3)cc1F | 30% (active) |
| COc1ccc(Nc2cc(C(=O)NCCCN(C)C3CCCCC3)c3ccccc3n2)cc1 | 97% |
| N#CC(C#N)=Cc1cn(CC(=O)Nc2ccccc2)c2ccccc12 | 66% |
| CCCSc1oc(-c2ccco2)nc1S(=O)(=O)c1ccc(Cl)cc1 | 51% |
| CCOC(=O)N1CCN(C(=O)c2ccc3c(c2)N(Cc2ccccc2F)C(=O)c2ccccc2S3(=O)=O)CC1 | 72% |
| COc1ccc(NC(=O)c2c(NCc3cccc(F)c3)sc3c2CCCC3)c(OC)c1 | 69% |
| O=C(NCCc1ccccc1)C(=O)NCC(c1cccnc1)N1CCN(c2ccc(F)cc2)CC1 (configuration not stated) | 103% |
| CC1CCCCN1c1nc(-c2ccc(C(C)(C)C)cc2)nc2ccccc12 (configuration not stated) | 3% (active) |
| O=C(NC1CC(=O)N(c2ccc(F)cc2)C1)C(c1ccccc1)c1ccccc1 (configuration not stated) | 124% |
| O=C(Cn1c(=O)nc(-c2ccccc2F)c2cc(Cl)ccc21)Nc1ccccc1C(F)(F)F | 96% |
| COc1ccc(-c2cc3ccc(O)c(CN4CCCC(C)C4)c3oc2=O)cc1 (configuration not stated) | 79% |
| O=C(NCCCN1CCN(c2ccccc2F)CC1)c1cc2c(Cl)nc3ccccc3c2s1 | 51% (active) |
| Cc1ccc(C(=O)O)cc1NC(=O)c1nsc2ccccc12 | 103% |
| O=S(=O)(NCCS(=O)(=O)N1CCN(c2ccccc2)CC1)c1ccc(Br)cc1 | 91% |
| Cc1ccc2oc(C(=O)Nc3cccc(-c4nc5ccccc5s4)c3)c(C)c2c1 | 55% |
| O=c1ccc(-c2ccccc2)nn1Cc1ccc(F)cc1Cl | 49% |

| Compound | survival |
| --- | --- |
| Cc1ccc(CSc2ncc(Cl)c(C(=O)Nc3sc4c(c3C(N)=O)CCCC4)n2)cc1 | 105% |
| COc1ccc(Nc2nc(-c3ccc(C)cc3)nc3ccccc23)c(OC)c1 | 75% |
| COc1ccc(Cn2c(=O)[nH]c3cc(C(=O)N4CCN(c5cccc(OC)c5)CC4)ccc3c2=O)cc1 | 63% |
| COc1ccc(-c2nsc(NC(=O)c3ccccc3Br)n2)cc1 | 34% (active) |
| COC(=O)c1ccccc1NC(=O)CSc1n[nH]c(CC(C)C)n1 | 47% |
| CCN(CC)C(=O)c1sc(NC(=O)C2c3ccccc3Oc3ccccc32)c(C(=O)OC(C)C)c1C | 30% (active) |
| COc1ccccc1CNC(=O)c1ccc(-c2nc(CS(=O)(=O)c3ccc(C)cc3)c(C)o2)cc1 | 73% |
| Cc1ccc(NC(=O)C(=O)NCCc2csc3nc(-c4ccccc4C)nn23)cc1Cl | 86% |
| Cc1ccc(C)c(Cn2c(=O)n(-c3ccc(F)cc3)c(=O)c3sc4ccccc4c32)c1 | 95% |
| COC(=O)c1sc(-c2ccccc2)cc1NC(=O)Nc1ccccc1Cl | 43% |
| CC(C)(C)OC(=O)N1CCC(c2nnc(SCc3ccccc3F)o2)CC1 | 57% |
| Cc1ccc(CNC(=O)CN(c2ccc(Cl)cc2Cl)S(=O)(=O)c2ccccc2)cc1 | 47% |
| Cc1ccc(C(=O)CC2(O)C(=O)N(CCc3ccccc3)c3ccc(Br)cc32)cc1 (configuration not stated) | 39% |
| COc1cccc(N2C(=O)CSC23C(=O)N(Cc2ccccc2F)c2ccccc23)c1 (configuration not stated) | 67% |
| COc1ccc(-c2cc(-c3ccc(C)cc3)nc3c2COc2ccccc2-3)cc1 | 72% |
| CC(C)(C)C(=O)NCCc1nc2ccccc2n1CCCCOc1ccc(Cl)cc1 | 18% (active) |
| COc1cc(C(=O)Oc2c(Sc3ccccc3)c(C)nn2-c2ccccc2)cc(OC)c1OC | 83% |
| Cc1cc(F)ccc1NC(=O)CCSc1nc(-c2ccco2)cc(C(F)(F)F)n1 | 45% |
| Cc1ccc(OCC(=O)OCc2cc(=O)n3nc(-c4cccs4)sc3n2)cc1C | 102% |

| Compound | survival |
| --- | --- |
| CCCCCn1c(CCCNC(=O)c2ccc(Cl)cc2)nc2ccccc21 | 85% |
| CCSc1nnc2n(-c3cccc(C)c3)c(=O)c3c4c(sc3n12)CCCC4 | 71% |
| Cc1cc(O)c2c(C)c(CC(=O)NCc3ccccc3Cl)c(=O)oc2c1 | 62% |
| O=C(CSc1nnc(-c2ccc([N+](=O)[O-])cc2)o1)Nc1ccccc1 | 81% |
| CCOC(=O)c1ccc(N2C(=O)c3n[nH]c(-c4ccco4)c3C2c2ccc(O)c(OCC)c2)cc1 (configuration not stated) | 69% |
| O=C(NCc1cccc(F)c1)c1cccc(NC(=O)c2nsc3ccccc23)c1 | 85% |
| CC(=O)c1ccccc1OCC(O)Cn1c(CO)nc2ccccc21 (configuration not stated) | 59% |
| O=S(=O)(c1ccc(Br)cc1)c1nc(-c2ccco2)oc1SCc1ccccc1F | 44% (active) |
| Cc1ccc(S(=O)(=O)c2cn(CC(=O)Nc3ccc4c(c3)OCO4)c3ccccc3c2=O)cc1C | 112% |
| Cc1ccc(CCNc2ncnc3onc(-c4ccc(Cl)cc4)c23)cc1 | 46% |
| COc1ccc(NC(=O)Cc2ccc(NC(=O)N3CCCCc4ccccc43)cc2)c(OC)c1 | 47% (active) |
| O=C(CN1C(=O)COc2ccc(S(=O)(=O)N3CCOCC3)cc21)N1CCN(c2cccc(C(F)(F)F)c2)CC1 | 93% |
| Cc1cccc(N2CCN(c3ccc(NC(=O)c4ccccc4)cc3C(=O)O)CC2C)c1 (configuration not stated) | 81% |
| Clc1ccccc1-c1nnc(SCc2nc(-c3ccccc3)no2)n1-c1ccccc1 | 52% |
| O=C(CSC1=Nc2ccccc2C2=NC(CCC(=O)NC3CCCCC3)C(=O)N12)Nc1cccc(Cl)c1 (configuration not stated) | 112% |
| O=C(CO)N/N=C\c1c(F)cccc1Cl | 51% |
| Cc1ccc(NC(=O)c2cc(-c3cccs3)on2)cc1C | 45% (active) |
| O=C(CSc1nnc2scc(-c3ccc(Cl)cc3)n12)Nc1ccc(F)cc1 | 57% |
| Oc1ccc(/C=C/c2nc(-c3ccccc3O)n(-c3ccccc3)n2)c(O)c1 | -3% (active) |
